# Data taken from PubChem BioAssay AID1259417 (TB Discovery Research, Infectious Disease Research Institute, 2018).
# Out of some 1,100 compounds screened, about 760 (69%) were called active. How the calls were made is not given here. So high a share suggests a set chosen from earlier hits. Some of the results follow.
# Assay: M. tuberculosis growth inhibition, HTS (AID 1259417);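 further: bacteria grown with compound for 5 days at 37 °C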
# Conditions: stronger effect = higher value, concentration not given here
# [1] = M. tuberculosis DsRed fluorescence growth inhibition
# [2] = M. tuberculosis growth inhibition
SMILES,inhibition [1],inhibition [2] [%]
Cc1ccc(NCc2nnc(SCC(=O)OC3CCCCC3)o2)c(C)c1,91.7% (active),95
Clc1ccc(OCCCCCn2ccnc2)c(Cl)c1,100% (active),99.3
COC(=O)c1ccc(COC(=O)c2ccccc2Cl)cc1,0.593% (inactive),15.3
CC1=NN(c2nc3ccccc3s2)C(=O)C1Cc1cccc2ccccc12 (stereo not drawn),-2.3% (inactive),21.1
CCc1ccc(/C=C/C(=O)C2C(=O)c3ccccc3C2=O)cc1,100% (active),99.5
Clc1cccc(Nc2nc(NCc3ccco3)c3ccccc3n2)c1,41.8% (active),5.69
O=C(C[n+]1cc(-c2ccc(Cl)cc2)n2c1CCC2)N1c2ccccc2Sc2ccccc21,10.7% (inactive),3.46
O=C(Nc1nnc(-c2ccccc2)o1)c1ccco1,20.9% (active),32.7
Cc1ccc(C)c(-c2nnc(NC(=O)C(C)C)o2)c1,67% (active),78.6
Cc1ccc(C)c(-c2nnc(NC(=O)c3ccc([N+](=O)[O-])s3)o2)c1,98.9% (active),97.4
Cc1cc(C)c2sc(N3CCCC3)nc2c1,100% (active),99.8
CCCCNC(=O)c1cc2n(n1)C(C(F)(F)F)CC(c1ccccc1)N2 (stereo not drawn),95.4% (active),91.8
CCOc1cc(CNC(C)C23CC4CC(CC(C4)C2)C3)cc(Cl)c1OCC(=O)NC(C)(C)C (stereo not drawn),99.2% (active),98.2
Cc1ccccc1C(=O)Nc1sc(Cc2ccccc2)c(C)c1C(N)=O,-2.04% (inactive),-9.31
CCOC(=O)COc1cc2c3c(c(=O)oc2cc1C)CCCC3,43% (active),89.3
CCN(CC)c1cccc(Oc2nc([N+](=O)[O-])nn2C)c1,96.8% (active),95.7
CCc1cccc2sc(N(CCCn3ccnc3)C(=O)C=Cc3cccs3)nc12,97.8% (active),99.1
Cc1ccc(-c2nnc(NC(=O)c3ccccc3Br)o2)c(C)c1,6.55% (inactive),19.3
CSc1ccc2nc(Nc3nc4ccc(NC(C)=O)cc4s3)sc2c1,2.19% (inactive),1.87
COC(=O)C(C)Sc1nnc(-c2ccc(Br)cc2)o1 (stereo not drawn),71.1% (active),95.8
CCOC(=O)c1c(NC(=O)c2cccc(OC(C)=O)c2)sc(CC)c1-c1ccccc1,2.11% (inactive),-5.86
CC(C)(C)c1ccc(C(=O)Nc2nccs2)cc1Br,17.6% (inactive),-5.32
CCOC(=O)CSc1nnc2c3sc4nc(N5CCOCC5)c5c(c4c3ncn12)CC(C)(C)OC5,53.1% (active),74.9

SMILES,inhibition [1],inhibition [2] [%]
O=C(COc1ccc(Cl)cc1)Nc1ccc(N2CCN(C(=O)c3ccco3)CC2)c(Cl)c1,0.893% (inactive),-16.5
O=C(/C=C/c1ccco1)Nc1nc(-c2ccccn2)cs1,88.5% (active),89
Cc1cccc(C(=O)Nc2nc3ccccc3[nH]2)c1,36.9% (active),35.3
COC(=O)CSc1ncnc2c1cnn2-c1ccc(F)cc1,27.3% (active),86.2
COc1cc(C(=O)Nc2sc3c(c2C(=O)NCC2CCCO2)CCC3)cc(OC)c1OC (stereo not drawn),-3.52% (inactive),-31.7
COc1ccc(Cc2nnc(SCC(=O)NCCc3ccccc3)o2)cc1,98% (active),96.2
O=C(Oc1ccccc1)c1cccc2cccnc12,99.7% (active),101
Clc1ccc(OCCCNCc2ccccc2)c2ccccc12,-2.3% (inactive),-30
O=C(Nc1nnc(-c2ccc(Cl)cc2)o1)c1ccco1,20% (active),48.4
CC(C)C(=O)N1CCN(c2ccc(NC(=O)c3ccc([N+](=O)[O-])o3)cc2)CC1,99.1% (active),100
CCn1cc(C(=O)O)c(=O)c2cc(F)c(N3CCNCC3)cc21,96.6% (active),97
COC(=O)COc1ccc2c(=O)c(-c3ccc(Cl)cc3)coc2c1,78.7% (active),94.8
CCOC(=O)COc1ccc(S(=O)(=O)N2CCC(C)CC2)cc1,72.7% (active),91.2
Cc1ccc(Nc2ccccc2N)cc1,99.5% (active),99.1
O=C(NCCc1c[nH]c2ccccc12)c1cc2ccccc2oc1=O,99.2% (active),96
CCOC(=O)c1cnc(-n2nc(C)cc2C)nc1NCCc1ccccc1,101% (active),101
O=C(Nc1nnc(-c2ccco2)o1)c1ccc(Oc2ccccc2)cc1,70.2% (active),86.6
CCOC(=O)Cc1c(C)nc2c(-c3cccc(Br)c3)c[nH]n2c1=O,98.3% (active),97.9
O=C(NC12CC3CC(CC(C3)C1)C2)N1CCN(c2cccc(C(F)(F)F)c2)CC1,100% (active),94.4
COc1ccc(SN=C2C(C)=CC(=O)C=C2C)cc1,5.38% (inactive),20
O=C(Nc1nnc(-c2ccc(Br)cc2)o1)c1ccc(Cl)s1,32.9% (active),79.2
CCOC(=O)CSc1nc2c(c(-c3ccc(C)o3)c1C#N)CCCC2,21.7% (inactive),28.1
CCOC(=O)Cn1nnc(-c2ccc(OCc3ccccc3F)cc2)n1,50% (active),91.6

SMILES,inhibition [1],inhibition [2] [%]
COc1ccc(Cc2nnc(SCC(=O)NCc3ccco3)o2)cc1,32.4% (active),54.8
Cc1cccc(-c2nsc(SCC(=O)NCC3CCCO3)n2)c1 (stereo not drawn),94.3% (active),76.8
C=CCNc1nnc(Sc2ncccc2[N+](=O)[O-])s1,97.9% (active),98.2
O=C(NCc1ccco1)c1cnn2c1NC(c1ccc(Br)cc1)CC2C(F)(F)F (stereo not drawn),38.9% (active),15.1
O=C(Nc1nnc(-c2ccc(Br)cc2)o1)c1cc(Cl)sc1Cl,8.56% (inactive),28.1
CC(C)COc1ccc(-c2nn(-c3ccccc3)cc2C(=O)Nc2nccs2)cc1,2.38% (inactive),-24.1
CCOC(=O)c1c(NC(=O)c2ccc([N+](=O)[O-])c(C)c2)sc(C)c1-c1ccccc1,2.11% (inactive),-28.3
COc1ccc2nc(C)c3cc(C)oc3c2c1,99.8% (active),99.6
O=C(C=Cc1cccc(C(F)(F)F)c1)Nc1cccc(C(F)(F)F)c1,25.5% (inactive),6.54
Cc1ccc(-c2nn(-c3ccccc3)cc2CNCc2ccccc2)cc1,33.4% (active),66.5
O=C(c1ccccc1)c1ccc(OCC(O)Cn2cnc3ccccc32)cc1 (stereo not drawn),-0.545% (inactive),-3.24
Cc1cccc(-n2c(N)cc(=O)nc2SCC(=O)Nc2nc(-c3ccccc3)cs2)c1,-2.92% (inactive),-16.5
CCOCCOC(=O)COc1ccc2c(-c3ccccc3)cc(=O)oc2c1,64% (active),89
O=C(NCc1ccco1)c1cc([N+](=O)[O-])cc([N+](=O)[O-])c1,97.8% (active),93.5
O=C(c1ccc(Cl)cc1)c1ccc(OCC(O)CN2CCN(Cc3ccccc3)CC2)cc1 (stereo not drawn),8.82% (inactive),-14
CCc1cc(C(=O)OC)c(NC(=S)NCc2ccc(Cl)c(Cl)c2)s1,96.8% (active),88.4
O=C(Nc1ccc(N2CCN(Cc3ccccc3F)CC2)cc1)c1ccc([N+](=O)[O-])o1,100% (active),99.7
O=C(Oc1ccccc1)c1ccc(S(=O)(=O)N2CCCCC2)cc1,12% (active),46.3
Cc1ccc2nsnc2c1S(=O)(=O)Nc1cccc2cccnc12,100% (active),99.4
Cc1cccc2sc(NNC(=O)c3cc4ccccc4oc3=O)nc12,47.1% (active),89
O=C(CSc1n[nH]c(-c2ccc(Cl)cc2)n1)Nc1ccc(F)c(Cl)c1,-0.872% (inactive),-10.5
COc1c2ccoc2nc2c(OC)cccc12,98.6% (active),99.6
CCOC(=O)c1ccc(NC(=O)C=Cc2ccc([N+](=O)[O-])s2)cc1,52.9% (active),80.2

SMILES,inhibition [1],inhibition [2] [%]
CCOC(=O)C(Cc1ccccc1)C(=O)Nc1cccc2ccccc12 (stereo not drawn),-0.257% (inactive),-5.18
COc1cc2cc(-c3nc4ccccc4[nH]3)c(N)nc2cc1OC,93.9% (active),94
O=C(c1cccs1)N(CCCn1ccnc1)c1nc2c(Cl)cccc2s1,91.1% (active),98.4
COc1ccc(CCNc2nc(-c3ccccn3)cs2)cc1OC,89.5% (active),78
CC(C)c1ccc(-c2csc(NC(=O)c3ccc4c(c3)OCCO4)n2)cc1,-4.25% (inactive),-26.1
O=C(C=Cc1cccs1)N1CCN(Cc2ccc3c(c2)OCO3)CC1,99.4% (active),100
COc1ccc(CCNC(=O)c2ccc(C#CC(C)(C)O)s2)cc1,92.7% (active),80.8
O=C(Nc1nnc(-c2cc(Cl)ccc2Cl)o1)c1ccc(Cl)s1,-4.8% (inactive),-10.4
O=C(Nc1ccccc1-c1ccccc1)C(Cl)(Cl)Cl,100% (active),99.6
CCOC(=O)C=CC(=O)Nc1sc2c(c1C(=O)OC)CCC2,10.6% (active),29.7
CC(C)(C)c1ccc(C(=O)Nc2cccc(NC(=O)c3cccs3)c2)cc1,0.571% (inactive),22.7
O=C(NCCc1ccc(Cl)cc1)c1ccc(CNc2c(N3CCOCC3)c(=O)c2=O)cc1,96% (active),88.6
O=C(Nc1ccc2c(c1)OCCO2)c1cccc2nc3ccccc3nc12,97.2% (active),96.7
COC(=O)COc1ccc(NC(=O)c2ccccc2I)cc1,61.7% (active),81.3
COC(=O)CSc1nc2c(c(-c3ccco3)c1C#N)CCCC2,2.74% (inactive),-22.6
O=C(NCCN1CCOCC1)c1ccc([N+](=O)[O-])cc1[N+](=O)[O-],98.1% (active),94.6
c1ccc(CN2CCN(c3nc(-c4ccccc4)nc(-n4ccnc4)n3)CC2)cc1,2.46% (inactive),-9.34
CCOc1ccc2ccccc2c1C(=O)Nc1sc(C)c(C)c1C(N)=O,9.82% (inactive),9.7
Cc1ccc(-c2[nH]c3ccccc3c2SCCNC(=O)c2cc3ccccc3oc2=O)cc1,-0.558% (inactive),-17.6
CN(C)C(=S)Nc1nc2ccccc2s1,99.7% (active),99.8
